Our source for the growth inhibition, inhibition and outcome values is PubChem BioAssay.

Unmarked numbers belong to inactive results. For some of these results: Measured potencies and affinities stand elsewhere. Active and inactive are the calls of the source. Unless noted, how the calls were made is not given here.

A short description of experiment [1]: antimalarial activity against Dd2 strain (AID 2302;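 active means growth inhibition above 50% at the single 2 µM test dose, taken to imply half-maximal potency below 2 µM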;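 further: 0% = DMSO untreated growth and 100% = chloroquine plus artemisinin killed control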). The note with it: P. falciparum Dd2 in RBCs, LDH growth readout, 72 h; at 2 µM; hits give high values.
Experiment [2] in a line: human hepatoma cell viability loss – ATP luminescence, cytotoxicity control for P. falciparum antimalarial project, primary screen (AID 2303;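 active means inhibition above 50%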;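 further: 0% = DMSO wells and 100% = digitonin-killed cells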). The note with it: HepG2 viability, 24-48 h, at 10 µM, hits give high values.
Experiment [3] has as its target L-lactate dehydrogenase (Plasmodium falciparum (isolate CDC / Honduras)) (UniProt Q27743). The experiment is described as follows: PfLDH activity inhibition – cell lysate, 3D7 strain, counter-screen for P. falciparum growth inhibition project (AID 2304).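 Further: 0% = vehicle and 100% = reference inhibitor.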 The note with it: P. falciparum 3D7 crude extract, LDH APAD/NBT absorbance; at 2 µM; hits give high values.
Experiment [4] can be described thus: inhibition of 3D7 malaria parasite growth – strain 3D7 (AID 2306).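 Further: 0% = DMSO wells and 100% = chloroquine plus artemisinin control wells.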 The note with it: P. falciparum 3D7 erythrocytic growth, LDH absorbance, 72 h; at 2 µM; hits give high values.
In experiment [5] the target is Calcium-dependent protein kinase 1 (Plasmodium falciparum (isolate 3D7)) (UniProt P62344). Kind of experiment: PfCDPK1 kinase inhibitors, biochemical, TCAMS library (AID 1159585; cut-off not given, nearly all actives have IC50 up to about 0.98 µM;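 further: inhibitors leave more ATP so luminescence rises with inhibition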). The note with it: recombinant PfCDPK1, Kinase-Glo ATP depletion luminescence. (In general: Kinase-Glo reads ATP consumption through a luciferase reaction.)
Chain of Calcium-dependent protein kinase 1 (Plasmodium falciparum (isolate 3D7)) (P62344 whole entry, looked up): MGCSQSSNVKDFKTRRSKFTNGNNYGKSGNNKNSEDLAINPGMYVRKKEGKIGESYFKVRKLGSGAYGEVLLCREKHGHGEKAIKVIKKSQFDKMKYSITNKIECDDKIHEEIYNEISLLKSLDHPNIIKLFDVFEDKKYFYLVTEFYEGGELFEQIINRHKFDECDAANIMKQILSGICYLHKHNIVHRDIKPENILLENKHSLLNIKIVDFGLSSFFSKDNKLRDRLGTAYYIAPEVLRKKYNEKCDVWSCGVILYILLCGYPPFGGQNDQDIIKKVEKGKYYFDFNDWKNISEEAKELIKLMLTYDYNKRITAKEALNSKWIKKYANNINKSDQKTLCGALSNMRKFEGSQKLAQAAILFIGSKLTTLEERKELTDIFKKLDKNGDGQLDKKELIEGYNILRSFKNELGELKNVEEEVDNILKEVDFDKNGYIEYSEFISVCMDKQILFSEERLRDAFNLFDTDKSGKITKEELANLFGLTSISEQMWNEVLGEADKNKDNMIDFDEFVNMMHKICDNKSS
Experiment [6] deals with Plasmodium falciparum protein kinase 6 (PK6, PF3D7_1337100) (UniProt Q8IDW1). Kind of experiment: PfPK6 kinase inhibitors, biochemical, TCAMS library (AID 1159586). Conditions: recombinant PfPK6, Kinase-Glo ATP depletion luminescence.
Chain of Plasmodium falciparum protein kinase 6 (PK6, PF3D7_1337100) (Q8IDW1 1-305): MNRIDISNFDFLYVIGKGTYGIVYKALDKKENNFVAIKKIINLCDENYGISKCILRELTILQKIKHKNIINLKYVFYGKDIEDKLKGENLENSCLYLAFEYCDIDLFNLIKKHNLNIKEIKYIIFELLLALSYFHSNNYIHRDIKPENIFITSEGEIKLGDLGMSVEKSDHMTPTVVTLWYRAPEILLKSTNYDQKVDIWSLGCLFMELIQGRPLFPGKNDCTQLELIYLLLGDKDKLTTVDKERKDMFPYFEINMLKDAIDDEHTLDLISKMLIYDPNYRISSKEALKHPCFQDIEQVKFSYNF
Experiment [7] concerns the target Protein kinase 7 (PK7), Plasmodium falciparum 3D7 (PF3D7_0213400) (UniProt Q7YTF7). Kind of experiment: inhibition of Plasmodium PK7 catalytic activity – biochemical, TCAMS antimalarial set, Kinase-Glo luminescence (AID 1159587). The note with it: recombinant PfPK7, Kinase-Glo ATP depletion luminescence.
For experiment [8], the target named is Calcium-dependent protein kinase 4 (Plasmodium falciparum (isolate 3D7)) (UniProt Q8IBS5). The experiment is described as follows: PfCDPK4 kinase inhibitors, biochemical, TCAMS library (AID 1159588; cut-off not given, nearly all actives have IC50 up to about 0.91 µM). Conditions: recombinant PfCDPK4, Kinase-Glo ATP depletion luminescence.
Chain of Calcium-dependent protein kinase 4 (Plasmodium falciparum (isolate 3D7)) (Q8IBS5 whole entry, looked up): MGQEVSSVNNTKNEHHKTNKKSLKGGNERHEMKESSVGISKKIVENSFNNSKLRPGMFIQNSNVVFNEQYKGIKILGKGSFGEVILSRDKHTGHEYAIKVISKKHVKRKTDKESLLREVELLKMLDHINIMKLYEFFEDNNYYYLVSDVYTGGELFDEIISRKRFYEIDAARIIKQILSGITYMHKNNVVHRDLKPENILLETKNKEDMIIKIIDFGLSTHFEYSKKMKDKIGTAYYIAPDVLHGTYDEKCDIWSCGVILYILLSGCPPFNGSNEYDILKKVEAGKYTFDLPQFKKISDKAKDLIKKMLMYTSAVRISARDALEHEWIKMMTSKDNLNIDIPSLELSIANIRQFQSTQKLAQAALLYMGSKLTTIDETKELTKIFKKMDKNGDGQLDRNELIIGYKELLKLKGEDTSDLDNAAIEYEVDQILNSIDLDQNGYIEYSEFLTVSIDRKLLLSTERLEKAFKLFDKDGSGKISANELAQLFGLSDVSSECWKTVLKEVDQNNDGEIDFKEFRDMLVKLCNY

Chain of Protein kinase 7 (PK7), Plasmodium falciparum 3D7 (PF3D7_0213400) (Q7YTF7 1-343): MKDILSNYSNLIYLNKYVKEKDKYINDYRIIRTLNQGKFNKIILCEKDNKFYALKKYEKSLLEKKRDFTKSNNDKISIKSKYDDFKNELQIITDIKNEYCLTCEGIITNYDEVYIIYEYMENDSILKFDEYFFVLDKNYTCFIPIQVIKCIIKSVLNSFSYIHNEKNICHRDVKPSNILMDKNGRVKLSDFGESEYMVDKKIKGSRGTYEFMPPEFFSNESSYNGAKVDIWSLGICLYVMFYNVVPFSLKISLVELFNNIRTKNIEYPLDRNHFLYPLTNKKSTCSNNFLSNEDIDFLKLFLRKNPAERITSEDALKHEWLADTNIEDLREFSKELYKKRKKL
Chain of L-lactate dehydrogenase (Plasmodium falciparum (isolate CDC / Honduras)) (Q27743 whole entry, looked up): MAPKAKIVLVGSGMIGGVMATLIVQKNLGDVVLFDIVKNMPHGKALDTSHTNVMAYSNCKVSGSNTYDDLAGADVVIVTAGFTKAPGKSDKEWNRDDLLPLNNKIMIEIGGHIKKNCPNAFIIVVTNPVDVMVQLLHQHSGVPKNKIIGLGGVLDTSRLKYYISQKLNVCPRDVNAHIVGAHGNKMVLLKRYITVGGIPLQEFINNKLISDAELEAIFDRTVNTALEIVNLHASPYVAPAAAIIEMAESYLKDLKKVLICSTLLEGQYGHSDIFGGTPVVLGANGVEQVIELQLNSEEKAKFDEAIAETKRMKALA

What is called inhibition is the drop in the measured response relative to a control, in per cent. For `C#CCNCc1ccc(-c2ccc(-c3nc4ccc(C(F)(F)F)cc4[nH]3)s2)cc1`, the growth inhibition in experiment [1] is 28%; in experiment [4], 98% (active). In addition, the figures for the inhibition in experiment [2] and in experiment [3] were 37% and 0%, respectively. For the same molecule, the result in experiment [5], in experiment [6], in experiment [7] and in experiment [8] was inactive.

With `Cc1noc(C)c1-c1cccc(CNCc2cccc(-c3ccc(-c4nc5c(C)cccc5[nH]4)cc3)c2)c1`, the growth inhibition in experiment [1] is 69% (active); in experiment [4], 103% (active). Moreover, the inhibition in experiment [2] is 24%; in experiment [3], 6%. Moreover, the outcome in experiment [5], in experiment [6], in experiment [7] and in experiment [8] was inactive.

As to `CN1CCC(NCc2ccc(-c3ccc(S(=O)(=O)NCc4ccccc4)s3)cc2)CC1`, the figures for the growth inhibition in experiment [1] and in experiment [4] were 95% (active) and 99% (active), respectively. Further, the figures for the inhibition in experiment [2] and in experiment [3] were 77% (active) and -3%, respectively. For the same molecule, the result in experiment [5], in experiment [6], in experiment [7] and in experiment [8] was inactive.

`N#Cc1cccc(CN2CCCN(c3ccc(NC(=O)c4cccs4)cc3)CC2)c1`: the figures for the growth inhibition in experiment [1] and in experiment [4] were 95% (active) and 96% (active), respectively. Further, the inhibition in experiment [2] and in experiment [3] was -2% throughout. Besides, the outcome in experiment [5], in experiment [6], in experiment [7] and in experiment [8] was inactive.

`Clc1ccc(Sc2cncnc2N2CCOCC2)cc1`: the values for the growth inhibition in experiment [1] and in experiment [4] were -6% and 95% (active), respectively. Further, the results for the inhibition in experiment [2] and in experiment [3] were 66% (active) and -2%, respectively. Besides, the result in experiment [5], in experiment [6], in experiment [7] and in experiment [8] was inactive.

Turning to `CC1CC(C)CN(CC(O)CNC(=O)Nc2ccc(Br)cc2)C1` (stereo not given), the growth inhibition in experiment [1] was 44%; in experiment [4], 94% (active). Further, the inhibition in experiment [2] is 13%; in experiment [3], 5%. In addition, the outcome in experiment [5], in experiment [6], in experiment [7] and in experiment [8] was inactive.

Regarding `COc1ccc2c(-c3ccccc3)noc2c1`, the growth inhibition in experiment [1] was 34%; in experiment [4] it was 98% (active). Also, the inhibition in experiment [2] is -4%; in experiment [3], -2%. Besides, the outcome in experiment [5], in experiment [6], in experiment [7] and in experiment [8] was inactive.

Regarding `O=c1cc(NCCCNCc2ccc(Cl)c(Cl)c2)[nH]c2cc(F)cc(F)c12`, the figures for the growth inhibition in experiment [1] and in experiment [4] were 94% (active) and 102% (active), respectively. Besides, the inhibition in experiment [2] was 11%; in experiment [3], 0%. For the same molecule, the outcome in experiment [5], in experiment [6], in experiment [7] and in experiment [8] was inactive.

`CN(C)c1ccc(N=C2N=C(Nc3ccc(N(C)C)cc3)c3ccccc32)cc1`: the growth inhibition in experiment [1] is 20%; in experiment [4], 93% (active). The results for the inhibition in experiment [2] and in experiment [3] were 23% and -5%, respectively. Moreover, the result in experiment [5], in experiment [6], in experiment [7] and in experiment [8] was inactive.

As for `OC1CCCN(Cc2ccc(-c3cccc(-c4nc5ccc(F)cc5[nH]4)c3)cc2)C1` (stereo not given), the growth inhibition in experiment [1] is 49%; in experiment [4], 99% (active). The figures for the inhibition in experiment [2] and in experiment [3] were 28% and -5%, respectively. Further, the result in experiment [5], in experiment [6], in experiment [7] and in experiment [8] was inactive.

On to `O=C(/C=C/c1cccs1)NCC(NCCCNc1cc(=O)c2ccccc2[nH]1)c1cc(Br)cc(Br)c1` (stereo not given), for which the results for the growth inhibition in experiment [1] and in experiment [4] were 58% (active) and 100% (active), respectively. The inhibition in experiment [2] and in experiment [3] was 0% in each case. The result in experiment [5], in experiment [6], in experiment [7] and in experiment [8] was inactive.

`O=C(Nc1cccc(-c2ccc(-c3nc4ccc(F)cc4[nH]3)s2)c1)c1ccncc1`: the growth inhibition in experiment [1] is 29%; in experiment [4] it was 96% (active). The inhibition in experiment [2] is 74% (active); in experiment [3], -8%. The outcome in experiment [5], in experiment [6], in experiment [7] and in experiment [8] was inactive.

Regarding `Cc1cc(F)ccc1Nc1nc(N(C)c2ccccc2)c2cccc(O)c2n1`, the values for the growth inhibition in experiment [1] and in experiment [4] were 81% (active) and 92% (active), respectively. The inhibition is 38% in experiment [2] and 2% in experiment [3]. In addition, the outcome in experiment [5], in experiment [6], in experiment [7] and in experiment [8] was inactive.

On to `COc1ccc(F)cc1-c1ccccc1CNC(=O)CN(C)S(=O)(=O)c1cc(C)cc(Cl)c1C`, for which the growth inhibition in experiment [1] was 73% (active); in experiment [4] it was 92% (active). The inhibition in experiment [2] is -3%; in experiment [3], -2%. Also, the outcome in experiment [5], in experiment [6], in experiment [7] and in experiment [8] was inactive.

`Nc1c2c(nc3ccc(Oc4ccc(Br)cc4Br)cc13)CCCC2`: the growth inhibition is 47% in experiment [1] and 99% (active) in experiment [4]. The figures for the inhibition in experiment [2] and in experiment [3] were 33% and 0%, respectively. Also, the result in experiment [5], in experiment [6], in experiment [7] and in experiment [8] was inactive.

On to `O=C(Nc1ccc([N+](=O)[O-])cc1O)Nc1ccccc1Oc1ccccc1`, for which the growth inhibition in experiment [1] was 1%; in experiment [4] it was 92% (active). The results for the inhibition in experiment [2] and in experiment [3] were 45% and -8%, respectively. In addition, the outcome in experiment [5], in experiment [6], in experiment [7] and in experiment [8] was inactive.

Consider `CC(C)n1ncc2c(C(=O)N3CCCCCC3)cc(-c3ccccc3)nc21`, for which the growth inhibition is 42% in experiment [1] and 97% (active) in experiment [4]. Moreover, the inhibition in experiment [2] is -12%; in experiment [3], 2%. Further, the result in experiment [5], in experiment [6], in experiment [7] and in experiment [8] was inactive.

Turning to `CN(C)CCCOc1ccc(CNCc2cccc(Oc3ccc(Cl)cc3)c2)cc1`, the growth inhibition was 30% in experiment [1] and 100% (active) in experiment [4]. Besides, the inhibition in experiment [2] is 52% (active); in experiment [3] it was 0%. Further, the outcome in experiment [5], in experiment [6], in experiment [7] and in experiment [8] was inactive.

`O=c1cc(NCCCNCc2ccc(Cl)c(Cl)c2)[nH]c2ccc(Oc3ccccc3)cc12`: the growth inhibition in experiment [1] was 29%; in experiment [4] it was 92% (active). For the same molecule, the inhibition was 1% in experiment [2] and 2% in experiment [3]. The outcome in experiment [5], in experiment [6], in experiment [7] and in experiment [8] was inactive.

In the case of `COc1ccc(CN(C)Cc2cc(C(C)C)c(C)cc2O)cc1F`, the growth inhibition in experiment [1] and in experiment [4] was 98% (active) each time. The inhibition is 1% in experiment [2] and -4% in experiment [3]. Further, the outcome in experiment [5], in experiment [6], in experiment [7] and in experiment [8] was inactive.
